# Only a selection was taken, and the strongest signals are over-represented in it overall.
# Columns and labels:
# Assay in all cases: glycan array binding signal (z-score within array); higher = stronger binding
# Conditions in all cases: glycan notation: IUPAC condensed, linker removed
# [1] = system: GalNAc(a1-3)GalNAc(b1-3)Gal(a1-4)Gal(b1-4)Glc
# Procedure, shortened: (§1)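 The binding signal is a Z-score computed within each array. Data were drawn from 3228 arrays in the Consortium for Functional Glycomics database, restricted to those with a known protein sequence. Scores were averaged over arrays of the same protein sequence at different concentrations or buffers, and over linkers, and negative values can be taken as non-binding.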
# [2] = system: Glc(a1-4)Glc
# Procedure, shortened: as §1
# [3] = system: Glc(a1-6)Glc(a1-6)Glc
# Procedure, shortened: as §1
# [4] = system: Glc(b1-4)Glc
# Procedure, shortened: as §1
# [5] = system: Glc(b1-6)Glc
# Procedure, shortened: as §1
# [6] = system: GlcA(b1-3)Gal
# Procedure, shortened: as §1
# [7] = system: GlcA(b1-3)GlcNAc
# Procedure, shortened: as §1
# [8] = system: GalNAc(b1-3)Gal(a1-6)Gal(b1-4)Glc
# Procedure, shortened: as §1
# [9] = system: GalNAc(b1-4)Gal(b1-4)Glc
# Procedure, shortened: as §1
# [10] = system: GalNAc(a1-3)Gal
# Procedure, shortened: as §1
# [11] = system: GalNAc(b1-6)GalNAc
# Procedure, shortened: as §1
# [12] = system: GalNAc(b1-3)Gal(a1-4)Gal(b1-4)GlcNAc
# Procedure, shortened: as §1
# [13] = system: GalNAc(b1-4)GlcNAc(b1-2)Man(a1-3)[GalNAc(b1-4)GlcNAc(b1-2)Man(a1-6)]Man(b1-4)GlcNAc(b1-4)GlcNAc
# Procedure, shortened: as §1
# [14] = system: GlcA3S(b1-3)Gal(b1-4)GlcNAc(b1-2)Man
# Procedure, shortened: as §1
# [15] = system: GalNAc(b1-3)GalNAc
# Procedure, shortened: as §1
# [16] = system: GalNAc(b1-4)GlcNAc(b1-3)GalNAc(b1-4)GlcNAc
# Procedure, shortened: as §1
# [17] = system: GalNAc4S6S(b1-4)GlcNAc
# Procedure, shortened: as §1
# [18] = system: GalNAc(b1-3)GlcNAc
# Procedure, shortened: as §1
# [19] = system: GalNAc3S(b1-4)GlcNAc
# Procedure, shortened: as §1
# [20] = system: Glc(a1-4)Glc(a1-4)Glc(a1-4)Glc
# Procedure, shortened: as §1
substance,measurement,setting,value
"SiiE (Salmonella typhimurium), A0A0H3NVH0",glycan array binding signal (z-score),[1],-1.13
same,glycan array binding signal (z-score),[2],-0.099
"SpGH101 (Streptococcus pneumoniae), Q8DR60",glycan array binding signal (z-score),[3],-0.103
same,glycan array binding signal (z-score),[4],-0.147
same,glycan array binding signal (z-score),[5],-0.186
same,glycan array binding signal (z-score),[6],-0.183
same,glycan array binding signal (z-score),[7],3.66
Epa22,glycan array binding signal (z-score),[8],-0.822
"BambL (Burhholderia ambifaria), Q0B4G1",glycan array binding signal (z-score),[8],-0.314
same,glycan array binding signal (z-score),[9],-0.316
"GspB (Streptococcus gordonii), Q939N5",glycan array binding signal (z-score),[6],-0.677
Actinohivin (Actinomycete K97),glycan array binding signal (z-score),[10],-0.192
same,glycan array binding signal (z-score),[11],-0.188
AgI/IIC123-GFP (Streptococcus mutans),glycan array binding signal (z-score),[12],1.61
same,glycan array binding signal (z-score),[9],-0.438
same,glycan array binding signal (z-score),[13],-0.272
same,glycan array binding signal (z-score),[14],3.12
LcI (Legionella pneumophila),glycan array binding signal (z-score),[15],-0.554
same,glycan array binding signal (z-score),[16],-0.365
same,glycan array binding signal (z-score),[17],-0.709
AgI/II Vhelical-GFP (Streptococcus mutans),glycan array binding signal (z-score),[10],-0.061
same,glycan array binding signal (z-score),[18],-0.152
same,glycan array binding signal (z-score),[19],-0.11
same,glycan array binding signal (z-score),[20],-0.13
same,glycan array binding signal (z-score),[3],-0.269

# Reference: the supplement of paper PMC8728848
